The source of these data is PubChem BioAssay (NCI).

The panel holds about 83,000 compounds, 20% with a hit somewhere; the sample as a whole holds those more often.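 Assay: single dose, 48 h. Readout: percent growth (0 = no net growth; negative = cell death). Active: <10.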 Active and inactive are the calls of the source.

The test system of the first assay is SN12C renal. The experiment in a line: NCI-60 one-dose screen, 48 h (100 = growth as untreated, 0 = no growth, -100 = all killed). Particulars: 10 µM unless noted.
Take `COc1cc2cc(COc3nccc(-c4ccc(Cl)cc4)n3)c(=O)[nH]c2cc1OC`: the growth is 69.3% (inactive). Turning to `Cc1ccc(S(=O)(=O)N(CCc2ccc(Cl)cc2)S(=O)(=O)c2ccc(C)cc2)cc1`, the growth is 105% (inactive).

For `CC[C@H](Nc1cc(C)nc(N)n1)c1nc2cccc(NCc3ccc(C(=O)NO)cc3)c2c(=O)n1-c1ccccc1`, the growth was 29% (inactive). Regarding `CN1CCCCC1CCN1c2ccccc2Sc2ccc(Br)cc21` (configuration not stated), the growth was 73.3% (inactive). The same measure, in the same setting: to `O=C1Nc2ccc(Br)cc2C12CC(c1ccccc1)=NN2` (configuration not stated) belongs 61.7% (inactive).

Regarding `O=C(N/N=C/c1ccc(O)cc1O)c1cccnc1`, the growth was 57.2% (inactive). Consider `O=C(Nc1ccc(F)cc1)Nc1ccc(CCO)cc1`, for which the growth was 101% (inactive). As for `C[C@@H]1CC[C@@H]2[C@@H]1[C@H](OC(=O)/C=C/c1ccccc1)[C@]1(C3CCCCC3)C[C@@H](OC(=O)CO)[C@@]2(C)O1`, the growth was 16.6% (inactive).

Take `O=C1Nc2ccccc2/C1=C/C(=N/c1nnc(-c2ccccc2)s1)c1ccccc1`: the growth was 41.8% (inactive). Regarding `CCCCCCCCOC(=O)CC[C@@H](C)[C@H]1CC[C@H]2[C@@H]3[C@H](OC(=O)CCN)C[C@@H]4C[C@H](OC(=O)CCN)CC[C@]4(C)[C@H]3C[C@H](OC(=O)CCN)[C@]12C`, the growth was 77.6% (inactive).

For the next assay, the system named is UO-31 renal. The assay is described as above. Particulars: 10 µM unless noted.
As to `Nc1cc2nc3ccccc3sc-2cc1=O`, the growth was 42.8% (inactive).

Turning to `Cc1noc(C)c1-c1cc(O)cc(C(O)c2ccccc2)c1` (configuration not stated), the growth is 16.9% (inactive). The same measure, in the same setting: to `CCCCCC(=O)N(CCCC)CCCC` belongs 78.5% (inactive); to `COc1ccc(/C=N\NC(=O)c2ccncc2)cc1O`, 77.8% (inactive). Still for that read-out and setting: to `O=C(Cn1cc(CN2C(=O)c3ccccc3S2(=O)=O)nn1)Nc1ccc([N+](=O)[O-])cc1Cl` belongs 82.7% (inactive); to `Oc1ccc(Nc2nccc(-c3ccc4ccccc4c3)n2)cc1`, 29% (inactive).

As for `O=C1C=CC(=O)c2c1nc1n2CCCC1`, the growth is 91.1% (inactive). The same measure, in the same setting: the figure for `Cc1cc(Nc2nc(N3CCOCC3)nc3ccccc23)n[nH]1` is 35.4% (inactive); for `Cc1ccc(C2CC3c4ccccc4C2C2CCCCN32)cc1` (configuration not stated) it is 91.7% (inactive); for `Cc1csc2ccc(Cl)cc12` it is 81.6% (inactive). For the molecule `O=S(=O)(Nc1ccc(F)c(Cl)c1)c1ccc(-c2cnc(C3CC3)o2)cc1`, the growth was 41.8% (inactive). With `CC#Cc1nc2ccccc2c(=O)[nH]1`, the growth is 22.9% (inactive). On the same count and under the same terms, to `C[C@H](CCC(=O)O)[C@H]1CC[C@H]2[C@@H]3CC[C@@H]4/C(=C\c5ccco5)C(=O)/C(=C\c5ccco5)C[C@]4(C)[C@H]3CC[C@]12C` belongs 49.6% (inactive). As to `Cc1cc(Nc2nc(-c3cccnc3)nc3ccccc23)n[nH]1`, the growth is 60.4% (inactive). Still for that read-out and setting: the figure for `COc1cc(OC)c(/C=C/c2cc[n+](C)c3ccccc23)c(OC)c1` is 61% (inactive); for `CCCCCCCCCCCCCCCC[N+]1(CC)CCCC1` it is 38.3% (inactive); for `CC(=O)OCC(=O)C1CCC=CC1OC(C)=O` (configuration not stated) it is 66.4% (inactive). The same measure, in the same setting: the figure for `COC1C/C(=N\O)C2OC(c3ccccc3)OCC2O1` (configuration not stated) is 87.2% (inactive).

As for `CC[C@H](Nc1nc(N)nc(C)c1C#N)c1nc2cccc(NCc3ccc(C(=O)NO)cc3)c2c(=O)n1-c1ccccc1`, the growth was 4.77% (active). Same read-out and setting: the figure for `Cc1ccc2c(NCCCN(C)C)c3c(C)nn(C)c3nc2c1` is 26.5% (inactive); for `NC(CC(=O)O)C(=O)OCc1ccccc1` (configuration not stated) it is 71.8% (inactive); for `NCCN1CCN(c2nccc(-c3ccc4ccccc4c3)n2)CC1` it is 12.4% (inactive). Still for that read-out and setting: to `Nc1ccc(Nc2nccc(-c3ccc4ccccc4c3)n2)cc1` belongs 45.7% (inactive); to `CCCNc1nc(SC)nc(-c2cccc(N)c2)c1C#N`, 76.8% (inactive); to `CCCCCCCCCCCCN1CCCC(C)C1` (configuration not stated), 60.8% (inactive). On the same count and under the same terms, the figure for `COc1ccc(-c2nc(Nc3cc(C)[nH]n3)c3ccccc3n2)cc1` is 41% (inactive); for `COc1cc2cc(COc3nccc(-c4ccc(Cl)cc4)n3)c(=O)[nH]c2cc1OC` it is 67.2% (inactive).

In the case of `Cc1ccc(S(=O)(=O)N(CCc2ccc(Cl)cc2)S(=O)(=O)c2ccc(C)cc2)cc1`, the growth was 70% (inactive). The same measure, in the same setting: the figure for `CC[C@H](Nc1cc(C)nc(N)n1)c1nc2cccc(NCc3ccc(C(=O)NO)cc3)c2c(=O)n1-c1ccccc1` is 80.1% (inactive); for `CN1CCCCC1CCN1c2ccccc2Sc2ccc(Br)cc21` (configuration not stated) it is 32.9% (inactive).

Regarding `O=C1Nc2ccc(Br)cc2C12CC(c1ccccc1)=NN2` (configuration not stated), the growth was 48.4% (inactive).

With `O=C(N/N=C/c1ccc(O)cc1O)c1cccnc1`, the growth is 22.2% (inactive).
